From PubChem BioAssay (EPA / NIEHS)
Results filed as inconclusive are left out. The source made the active and inactive calls. Rule for the calls, unless noted: active = hit-call score of the fitted dose curve at least 0.9, where 1 is the maximum; inactive = score below 0.9.

Key:
[1] = read-out: succinate dehydrogenase complex iron sulfur subunit B (SDHB), SDHB (gene 6390); experiment: LTEA_HepaRG_SDHB: Life Technologies and Expression Analysis (LTEA) Assay for succinate dehydrogenase complex iron sulfur subunit B (SDHB) using HepaRG (AID 2283528); details: mRNA level, 48 h; actives raise or lower the signal
How it was run: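 HepaRG, 48 h exposure, 8-pt half-log series from 100 uM in 0.5% DMSO, duplicates. Readout: SDHB mRNA by Fluidigm qRT-PCR vs housekeeping genes; bidirectional fit relative to DMSO.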

[2] = read-out: Signal transducer and activator of transcription 3 (Homo sapiens) (UniProt P40763); experiment: LTEA_HepaRG_STAT3: Life Technologies and Expression Analysis (LTEA) Assay for Signal transducer and activator of transcription (STAT3) using HepaRG (AID 2283529); details: mRNA level, 48 h; actives raise or lower the signal
How it was run: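 HepaRG, 48 h exposure, 8-pt half-log series (top 100 uM), 0.5% DMSO vehicle, duplicates. Readout: STAT3 transcript by Fluidigm qRT-PCR, housekeeping-normalized; bidirectional fit vs DMSO baseline.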

[3] = read-out: solute carrier (SLCO1B1), SLCO1B1 (gene 10599); experiment: LTEA_HepaRG_SLCO1B1: Life Technologies and Expression Analysis (LTEA) Assay for solute carrier (SLCO1B1) using HepaRG (AID 2283530); details: mRNA level, 48 h; actives raise or lower the signal
How it was run: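 Gain or loss of SLCO1B1 mRNA is fitted against the 0.5% DMSO vehicle in human HepaRG liver cells treated 48 h at up to 100 uM in half-log steps. Expression comes from qRT-PCR normalized to endogenous controls.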

[4] = read-out: sulfotransferase 2A1 (SULT2A1), SULT2A1 (gene 6822); experiment: LTEA_HepaRG_SULT2A1: Life Technologies and Expression Analysis (LTEA) Assay for sulfotransferase 2A1 (SULT2A1) using HepaRG (AID 2283531); details: mRNA level, 48 h; actives raise or lower the signal
How it was run: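 Cells were plated and cultured 48 h, switched to serum-free induction medium, then dosed in duplicate for 48 h (8 concentrations, max 100 uM). RNA was isolated and SULT2A1 expression measured by qRT-PCR; gain or loss of signal fitted relative to DMSO.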

[5] = read-out: Transforming Growth Factor (TGFA), TGFA (gene 7039); experiment: LTEA_HepaRG_TGFA: Life Technologies and Expression Analysis (LTEA) Assay for Transforming Growth Factor (TGFA) using HepaRG (AID 2283532); details: mRNA level, 48 h; actives raise or lower the signal
How it was run: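 qRT-PCR read-out of TGFA transcript, normalized to three housekeeping genes, fitted bidirectionally against 0.5% DMSO baseline. Human HepaRG cultures received chemicals for 48 h at eight half-log concentrations, top 100 uM.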

[6] = read-out: Transforming Growth Factor (TGFB1), TGFB1 (gene 7040); experiment: LTEA_HepaRG_TGFB1: Life Technologies and Expression Analysis (LTEA) Assay for Transforming Growth Factor (TGFB1) Transporter using HepaRG (AID 2283533); details: mRNA level, 48 h; actives raise or lower the signal
How it was run: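 Expression change of TGFB1 in human HepaRG cells is measured after a 48 h chemical exposure, up to 100 uM in 0.5% DMSO vehicle. Curves are fitted in both directions relative to the DMSO baseline.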

TIMP1, TIMP1 (gene 7076) = experiment: LTEA_HepaRG_TIMP1: Life Technologies and Expression Analysis (LTEA) Assay for TIMP1 using HepaRG (AID 2283534); details: mRNA level, 48 h; actives raise or lower the signal
How it was run: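 We dosed human liver HepaRG cultures for 48 hours with up to 100 uM test chemical and measured TIMP1 expression by qRT-PCR. Activity in either direction is fitted relative to the 0.5% DMSO vehicle.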

[7] = read-out: Tumor necrosis factor receptor 1 (TNFRSF1A), TNFRSF1A (gene 7132); experiment: LTEA_HepaRG_TNFRSF1A: Life Technologies and Expression Analysis (LTEA) Assay for Tumor necrosis factor receptor 1 (TNFRSF1A) using HepaRG (AID 2283535); details: mRNA level, 48 h; actives raise or lower the signal
How it was run: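 Expression of TNFRSF1A in human HepaRG liver cells was measured by qRT-PCR 48 h after chemical dosing (maximum 100 uM). Bidirectional curve fitting used 0.5% DMSO as baseline.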

[8] = read-out: Thyroid Hormone Responsive (THRSP), THRSP (gene 7069); experiment: LTEA_HepaRG_THRSP: Life Technologies and Expression Analysis (LTEA) Assay for Thyroid Hormone Responsive (THRSP) using HepaRG (AID 2283536); details: mRNA level, 48 h; actives raise or lower the signal
How it was run: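 qRT-PCR read-out (Fluidigm TaqMan), housekeeping-normalized (ACTB/GAPDH/POLR2A). HepaRG, 48 h chemical exposure, 8-pt half-log series from 100 uM in 0.5% DMSO, duplicates. Bidirectional curve fit vs 0.5% DMSO baseline.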

[9] = read-out: Cellular tumor antigen p53 (Homo sapiens) (UniProt P04637); experiment: LTEA_HepaRG_TP53: Life Technologies and Expression Analysis (LTEA) Assay for Tumor Protein P53 (TP53) using HepaRG (AID 2283537); details: mRNA level, 48 h; actives raise or lower the signal
How it was run: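 HepaRG, 48 h exposure, top 100 uM, half-log 8-point, 0.5% DMSO vehicle, duplicates. Read: TP53 mRNA by TaqMan qRT-PCR, normalised to ACTB/GAPDH/POLR2A; bidirectional fit vs DMSO.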

[10] = read-out: UDP glucuronosyltransferase (UGT1A1), UGT1A1 (gene 54658); experiment: LTEA_HepaRG_UGT1A1: Life Technologies and Expression Analysis (LTEA) Assay for UDP glucuronosyltransferase (UGT1A1) using HepaRG (AID 2283538); details: mRNA level, 48 h; actives raise or lower the signal
How it was run: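 mRNA induction or loss of UGT1A1, by TaqMan qRT-PCR, in duplicate HepaRG wells after 48 h exposure to half-log dilutions topping at 100 uM; DMSO (0.5%) served as baseline.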

[11] = read-out: X-box binding protein 1 (XBP1), XBP1 (gene 7494); experiment: LTEA_HepaRG_XBP1: Life Technologies and Expression Analysis (LTEA) Assay for X-box binding protein 1 (XBP1) using HepaRG (AID 2283540); details: mRNA level, 48 h; actives raise or lower the signal
How it was run: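 Human HepaRG monolayers receive test chemical for 48 h across an eight-point half-log series starting at 100 uM. XBP1 mRNA gain or loss is scored against DMSO by qRT-PCR.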

[12] = LTEA_HepaRG_LDH_cytotoxicity: Cytotoxicity Assessment in the Life Technologies and Expression Analysis (LTEA) Assay (AID 2283563; active = hit-call score of the fitted dose curve at least 0.9, where 1 is the maximum;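 for AC50: LDH activity released into spent culture medium as a marker of cell death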)
How it was run: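 Human HepaRG hepatic cells are treated with test chemicals for 48 h at up to 100 uM in 0.5% DMSO. Cytotoxicity is scored from medium LDH against the vehicle control.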

[13] = ATG_XTT_Cytotoxicity: Cytotoxicity Assessment in the Attagene TRANS-FACTORIAL HepG2 Assay (AID 2283584; active = hit-call score of the fitted dose curve at least 0.9, where 1 is the maximum)
How it was run: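 Transfect HepG2 with GAL4-UAS reporter units, dose compound, incubate 24 h, then measure viable cell number by XTT. Fit concentration response against DMSO baseline.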

[14] = TOX21_p53_BLA_p2_viability: Viability Assessment in the Tox21 HCT-116 p53 Agonism Beta-lactamase Assay, Phase 2 (AID 2283591; active = hit-call score of the fitted dose curve at least 0.9, where 1 is the maximum;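 note: compound exposure lasted 16 h at 37 °C; actives lower the ATP signal meaning cytotoxicity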)
How it was run: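 HCT116 p53-bla cells, 4000/well, dosed after 5 h plating (217-fold dilution of DMSO stocks) and incubated 16 h at 37C. Viability taken as cellular ATP by CellTiter-Glo luminescence after 30 min RT; signal loss marks cytotoxicity.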

[15] = biological target: Cellular tumor antigen p53 (Homo sapiens) (UniProt P04637); experiment: TOX21_p53_BLA_p2_ratio: Tox21 HCT-116 p53 Agonism Beta-lactamase Assay, Ratio, Phase 2 (AID 2283592; active = hit-call score of the fitted dose curve at least 0.9, where 1 is the maximum)
Cellular tumor antigen p53 (Homo sapiens), sequence (P04637 whole entry, looked up): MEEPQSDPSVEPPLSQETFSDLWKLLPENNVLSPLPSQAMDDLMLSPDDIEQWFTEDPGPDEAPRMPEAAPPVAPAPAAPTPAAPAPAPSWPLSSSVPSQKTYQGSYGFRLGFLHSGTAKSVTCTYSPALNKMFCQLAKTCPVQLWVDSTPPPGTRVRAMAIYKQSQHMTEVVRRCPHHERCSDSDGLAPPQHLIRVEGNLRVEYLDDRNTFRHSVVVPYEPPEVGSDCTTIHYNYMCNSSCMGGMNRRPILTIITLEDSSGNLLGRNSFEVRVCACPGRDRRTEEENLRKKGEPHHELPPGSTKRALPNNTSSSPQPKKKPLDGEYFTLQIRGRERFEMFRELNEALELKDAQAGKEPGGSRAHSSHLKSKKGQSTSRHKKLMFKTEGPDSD
How it was run: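 Cleaved-to-uncleaved substrate ratio (460 vs 530 nm) measured in HCT116 cells with an inducible beta-lactamase reporter linked to p53 activity. Compounds incubated 16 h at 37C before 2 h room-temperature CCF4-AM loading.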

[16] = TOX21_p53_BLA_p3_viability: Viability Assessment in the Tox21 HCT-116 p53 Agonism Beta-lactamase Assay, Phase 3 (AID 2283593; active = hit-call score of the fitted dose curve at least 0.9, where 1 is the maximum;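 note: cells exposed to compound for 16 h before reading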)
How it was run: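 HCT116 cells, 4000/well, dosed 5 h after plating by pin transfer (217-fold dilution from DMSO stock) and incubated 16 h at 37C, 5% CO2. Viability read as ATP luminescence with CellTiter-Glo after 30 min at room temperature.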

[17] = biological target: Cellular tumor antigen p53 (Homo sapiens) (UniProt P04637); experiment: TOX21_p53_BLA_p3_ratio: Tox21 HCT-116 p53 Agonism Beta-lactamase Assay, Ratio, Phase 3 (AID 2283596; active = hit-call score of the fitted dose curve at least 0.9, where 1 is the maximum)
How it was run: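 Cells were seeded at 4000/well, rested 5 h at 37C, then dosed with DMSO compound solutions (217-fold dilution) for 16 h. CCF4-AM substrate was loaded for 2 h at room temperature, and the 460/530 nm emission ratio was fitted for gain of signal versus DMSO.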

[18] = TOX21_p53_BLA_p4_viability: Viability Assessment in the Tox21 HCT-116 p53 Agonism Beta-lactamase Assay, Phase 4 (AID 2283597; active = hit-call score of the fitted dose curve at least 0.9, where 1 is the maximum;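 note: hits lower the luminescence signal meaning cytotoxicity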)
How it was run: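 Viability is taken as cellular ATP: after 16 h compound exposure of HCT116 cells and a 2 h room-temperature CCF4-AM substrate step, CellTiter-Glo reagent is added and luminescence is measured 30 min later.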

[19] = read-out: UDP glucuronosyltransferase (UGT1A6), UGT1A6 (gene 54578); experiment: LTEA_HepaRG_UGT1A6: Life Technologies and Expression Analysis (LTEA) Assay for UDP glucuronosyltransferase (UGT1A6) using HepaRG (AID 2283539); details: mRNA level, 48 h; actives raise or lower the signal
How it was run: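 Endpoint is UGT1A6 transcript induction or loss in a human liver cell line, quantified by TaqMan qRT-PCR 48 h after dosing. Concentrations ran from 100 uM downward in half-log steps in 0.5% DMSO; activity was fitted in both directions versus vehicle.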

Measured: AC50

Signal transducer and activator of transcription 3 (Homo sapiens), sequence (P40763 whole entry, looked up): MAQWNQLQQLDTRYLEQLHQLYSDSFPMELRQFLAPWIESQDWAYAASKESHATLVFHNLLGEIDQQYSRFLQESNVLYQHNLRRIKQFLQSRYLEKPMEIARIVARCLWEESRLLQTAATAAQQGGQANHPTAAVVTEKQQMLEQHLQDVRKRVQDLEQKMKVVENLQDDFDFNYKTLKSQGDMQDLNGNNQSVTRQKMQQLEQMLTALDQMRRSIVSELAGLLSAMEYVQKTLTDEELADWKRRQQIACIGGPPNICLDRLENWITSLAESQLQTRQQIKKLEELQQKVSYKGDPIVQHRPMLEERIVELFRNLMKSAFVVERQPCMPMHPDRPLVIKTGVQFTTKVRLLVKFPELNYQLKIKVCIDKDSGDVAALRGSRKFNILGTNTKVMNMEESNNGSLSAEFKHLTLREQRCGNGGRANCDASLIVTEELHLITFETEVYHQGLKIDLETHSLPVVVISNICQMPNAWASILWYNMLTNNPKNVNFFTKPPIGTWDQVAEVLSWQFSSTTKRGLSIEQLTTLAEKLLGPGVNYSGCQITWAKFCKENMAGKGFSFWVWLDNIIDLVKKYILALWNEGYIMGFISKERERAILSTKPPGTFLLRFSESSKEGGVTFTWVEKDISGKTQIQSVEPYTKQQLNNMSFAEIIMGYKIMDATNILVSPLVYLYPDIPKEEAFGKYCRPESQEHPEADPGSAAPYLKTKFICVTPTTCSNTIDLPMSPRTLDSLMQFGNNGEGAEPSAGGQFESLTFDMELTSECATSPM

COc1cc(C=O)ccc1O
not listed: [19]
inactive: all other assays above

COc1ccc2c(c1)c(CC(=O)O)c(C)n2C(=O)c1ccc(Cl)cc1
not listed: [11]
inactive: all other assays above

C1CCC(SSC2CCCCC2)CC1
not listed: [18]
inactive: all other assays above

CCCCCCCCCCCCCO
not listed: [14]
inactive: all other assays above

COc1ccc(C)cc1N
not listed: [14] | [16]
inactive: all other assays above

COc1cc(S(=O)(=O)O)c(C)cc1N=Nc1c(O)ccc2cc(S(=O)(=O)O)ccc12
not listed: [12] | [14] | [16]
inactive: all other assays above

Cc1oc(-c2ccccc2)nc1CCOc1cccc2c1ccn2CCC(=O)O
inactive: [1] | [2] | TIMP1, TIMP1 (gene 7076) | [7] | [11] | [14] | [16] | [17] | [18]
active: [3] 82.4 µM | [4] 90.5 µM | [5] 50 µM | [6] 16.9 µM | [8] 79.1 µM | [9] 80.1 µM | [10] 90.9 µM | [19] 79.8 µM | [12] 81.4 µM | [15] 68.6 µM
